eLon inh = inhibitors of E. coli Lon protease | purified E. coli Lon protease, fluorescence polarization | inhibition, % at 7.94 µM | 0.42% of 360,000 active | AID 602123; in the data active = inhibition above about 13%, passing the limit was not always enough;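 also: 0% = enzyme with probe and DMSO and 100% = no enzyme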
EBV gp42 block = inhibitors of Epstein-Barr virus glycoprotein 42 | AID 1085 | 0.42% of 220,000 active | inhibition, % (tested at 21.74 µM) | Fluorescence polarization binding assay, mP read-out; in the data active = inhibition above about 50%
BCLXL inh = inhibitors of human Bcl-xL | inhibition, % at 10.9 µM | GST-Bcl-xL / FITC-Bim BH3 peptide fluorescence polarization | 0.7% of 320,000 active | Q07817;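 active = inhibition above the mean of all tested compounds plus 3 SD, cutoff set per campaign, cut at about 30% in these data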;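 also: 0% = DMSO wells and 100% = unlabeled Bim-BH3 peptide competitor; inhibitors lower millipolarization by displacing the labeled peptide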
Target sequence (Q07817 whole entry, looked up): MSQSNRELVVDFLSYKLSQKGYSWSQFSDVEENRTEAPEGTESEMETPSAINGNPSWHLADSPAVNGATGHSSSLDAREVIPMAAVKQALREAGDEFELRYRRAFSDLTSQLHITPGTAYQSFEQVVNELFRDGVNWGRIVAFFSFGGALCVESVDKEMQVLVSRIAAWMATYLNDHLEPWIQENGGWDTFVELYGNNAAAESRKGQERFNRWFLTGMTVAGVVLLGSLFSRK
MEX-5 binding = C. elegans MEX-5 TCR-2 RNA binding activity; MEX-5/FITC-TCR2 RNA binding, fluorescence polarization; stronger effect = lower value; AID 1832; 0.38% of 300,000 active; activity score (negative = inhibition of binding), % at 10 µM;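 active = inhibition past about -25% in most replicates, and total fluorescence under double the plate's negative control median, limit read from the data; inconclusive = replicates evenly split on the limit, or fluorescence at least double controls; inactive = too little inhibition in most replicates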;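 also: 0% = DMSO and -100% = 5 µM competing unlabeled TCR2 RNA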
Target sequence (Q9XUB2 whole entry, looked up): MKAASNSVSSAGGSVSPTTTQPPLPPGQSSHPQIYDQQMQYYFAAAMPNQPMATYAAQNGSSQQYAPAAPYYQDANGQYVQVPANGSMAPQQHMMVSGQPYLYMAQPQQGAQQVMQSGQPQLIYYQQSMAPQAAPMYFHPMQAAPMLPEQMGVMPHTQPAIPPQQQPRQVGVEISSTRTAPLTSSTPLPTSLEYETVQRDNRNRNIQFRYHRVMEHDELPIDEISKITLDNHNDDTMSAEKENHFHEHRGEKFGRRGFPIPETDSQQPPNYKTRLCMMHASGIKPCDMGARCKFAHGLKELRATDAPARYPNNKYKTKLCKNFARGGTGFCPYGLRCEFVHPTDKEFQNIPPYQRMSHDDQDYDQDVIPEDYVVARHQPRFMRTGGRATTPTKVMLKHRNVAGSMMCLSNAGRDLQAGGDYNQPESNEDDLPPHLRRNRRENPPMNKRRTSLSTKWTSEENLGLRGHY
GLD-1 TGE inh = GLD-1-TGE RNA interaction inhibition (C. elegans) | purified GLD-1 + fluorescein TGE RNA, fluorescence polarization | AID 2280 | 0.44% of 320,000 active | Q17339 | inhibition, % at 5.96 µM;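 active = percent inhibition above a per-plate cutoff, the plate mean of test compounds plus 3 SD, cut at about 30% in these data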;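 also: 0% = DMSO wells with GLD-1 and probe and 100% = wells lacking GLD-1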
E coli Lon conf = E. coli Lon inhibition confirmation; inhibition, % at 7.94 µM; purified E. coli Lon, fluorescence polarization; AID 602230; 31% of 1,400 active; shares compounds with eLon inh; in the data active = inhibition above about 16%;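 also: 0% = enzyme with probe and DMSO and 100% = no enzyme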
* marks the source's active call; other numbers are inactive results; ? = inconclusive; nt = not tested or not shown; + = active, no number. In the library only some 1.3% were active in any assay of this set; here they are far more common.

SMILES | eLon inh | EBV gp42 block | BCLXL inh | MEX-5 binding | GLD-1 TGE inh | E coli Lon conf
O=C(NCc1ccccc1)C1Nc2ccc(OC(F)(F)F)cc2C2C=CCC12 (stereo unspecified) | -13.6 | nt | 0.6 | -1.7 | 1.4 | nt
COC(=O)c1ccc(CNC(=O)CSc2nc3sc(C)c(C)c3c(=O)n2C)o1 | -10.9 | -15.0 | 0.6 | 0.3 | -6.1 | nt
Cc1ccccc1-c1cnc2c(c1)C(=O)N([C@H](C)CO)C[C@@H](C)[C@H](CN(C)C(=O)c1ccncc1)O2 | 0.2 | nt | nt | nt | nt | nt
CCc1c(C)c2nncn2[nH]c1=O | 9.6 | -6.7 | 5.4 | 0.7 | -4.8 | nt
O=c1[nH]n2c(=O)c3c([nH]c2c1N=Nc1cccc(C(F)(F)F)c1)CCCC3 | 2.1 | 5.4 | 17.5 | -3.6 | 4.5 | nt
O=C(Cn1c2c(c(-c3ccccc3Cl)cc1=O)CCC2)NCC1CCCO1 (stereo unspecified) | -2.2 | -12.9 | 4.1 | 1.6 | 1.9 | nt
CCOC(=O)c1c(C)oc2c1c(C=NCc1ccccn1)c(O)c1ccccc12 | 123.6* | 2.6 | nt | nt | nt | 134.8*
O=C(CN1CCCc2ccccc21)NC(=O)NCc1ccco1 | 53.2* | 3.1 | 10.4 | 0.8 | 5.9 | -3.0
CC(C)(C)c1cc(C(=O)N/N=C/c2ccc(-c3ccccc3[N+](=O)[O-])o2)n[nH]1 | 25.1* | nt | 47.8* | -2.6 | 75.4* | 7.0
Cc1onc(-c2c(F)cccc2Cl)c1C(=O)ONC(=O)c1ccco1 | 17.3* | 0.0 | 12.6 | -2.3 | 15.1 | 5.5
Cc1nc2ccc(NC(=S)NCCCO)cc2nc1C | -10.8 | 0.4 | 5.7 | -1.2 | 1.5 | nt
O=C(CCCOC(=O)c1ccc(O)cc1O)c1ccc(Br)cc1 | 20.5* | nt | nt | nt | nt | -10.3
CCc1cccc(CC)c1N1C(=O)C2=C(SCCCS2)C1=O | 180.4* | nt | nt | nt | nt | 159.6*
N#Cc1ccccc1OCC(=O)NCCNC(=O)COc1ccccc1C#N | 7.8 | nt | -10.5 | 1.7 | 0.2 | nt
CC(=O)c1nnn(-c2c(F)cccc2F)c1C | 0.0 | -3.3 | 0.4 | -3.4 | 1.0 | nt
CCN(CC)S(=O)(=O)c1ccc(NC(=O)CC(NC(C)=O)c2ccccc2)cc1 (stereo unspecified) | 16.8* | -15.4 | 4.7 | 0.3 | -1.6 | -5.0
CCCCC1=CC2=C(c3ccco3)C(=O)C(C)(OC(=O)c3ccc(OC)cc3)C(=O)C2=CN1CC1CC1 (stereo unspecified) | 39.2* | 19.8 | 18.2 | -7.2 | 14.3 | 20.3*
O=C1CCC(C(=O)N2CCCC(C(=O)c3ccc4ccccc4c3)C2)=NN1 (stereo unspecified) | 13.3* | nt | 3.7 | 3.9 | 2.4 | -7.2
O=C(NCCS(=O)(=O)N1CCN(c2ccccc2F)CC1)C1CC(=O)N(c2ccc(F)cc2)C1 (stereo unspecified) | 74.9* | nt | -0.8 | -1.4 | 1.7 | -8.5
O=C(c1ccc([N+](=O)[O-])s1)N1CCN(c2ccc(C(F)(F)F)cn2)CC1 | 13.7 | nt | 1.5 | -0.3 | 3.4 | nt
CC[C@@]1(O)C(=O)OCc2c1cc1n(c2=O)Cc2cc3c(CN(C)C)c(O)ccc3nc2-1 | + | nt | + | ? | + | +
CCc1ccc(NC(=O)[C@H](C)NC(=O)C2CCN(C(=O)[C@@H](NC(=O)OC(C)(C)C)C(C)C)CC2)cc1 | 3.4 | nt | 4.8 | 1.7 | 7.3 | nt
CCN(CC)S(=O)(=O)c1cccc(C(=O)N/N=C2\CCCC(=O)C2)c1 | 87.0* | 4.8 | 41.5* | -2.7 | 114.2* | -27.0
CCN(C(=O)Cc1c(C(=O)O)[nH]c2ccccc12)c1ccc(OC)cc1 | -6.1 | -4.7 | 5.0 | 1.4 | 0.9 | nt
O=C1S/C(=C\c2ccc(O)c([N+](=O)[O-])c2)C(=O)N1c1ccccc1Cl | 4.4 | 3.9 | 3.6 | -4.0 | 1.5 | nt
SMILES | eLon inh | EBV gp42 block | BCLXL inh | MEX-5 binding | GLD-1 TGE inh | E coli Lon conf
N#CC1=C(N)C(C#N)(C#N)[C@H](c2cccnc2)[C@H]2CN(C(=O)OCc3ccccc3)CC=C12 | 6.6 | 4.0 | 7.8 | -0.6 | 8.4 | nt
CNc1ccc2c3c(cccc13)C(=O)N(C)C2=O | + | nt | 178.5* | ? | 119.0* | +
O=C(NC(=S)Nc1cccc([N+](=O)[O-])c1)c1ccccc1 | 2.8 | 4.4 | 10.6 | 3.2 | 4.0 | nt
O=C(COC(=O)C1CCN(C(=O)c2ccc(Cl)cc2)CC1)Nc1ccccc1F | -3.7 | nt | 4.7 | nt | 0.0 | nt
O=C(Nc1cc(C(F)(F)F)ccc1Cl)C(NCc1ccccc1)c1ccccc1 (stereo unspecified) | -10.9 | -13.1 | 3.7 | -1.5 | 0.6 | nt
CNc1c2cccc(C)c2nc2c(C(=O)NCCN(C)C)cccc12 | 178.5* | nt | nt | nt | nt | 195.2*
COc1ccc(CCNC(=O)c2ccc3c(c2)N(Cc2ccc(F)cc2)CCS3)c(OC)c1 | 18.5* | nt | 5.4 | 2.4 | 4.1 | 0.1
CCCCC1=CC2=C(c3ccco3)C(=O)C(C)(OC(=O)c3ccc(OC)cc3)C(=O)C2=CN1CCCCO (stereo unspecified) | 37.2* | -2.0 | 79.3* | -0.2 | 42.2* | 2.4
Cc1cc2nc3c(=O)[nH]c(=O)[nH]c3nc2c([N+](=O)[O-])c1N | 95.4* | 149.5* | nt | nt | nt | 182.3*
COc1ccc(/C=N/NC(=O)c2cccc(O)c2)cc1Cn1nc(C)c([N+](=O)[O-])c1C | -0.7 | 4.8 | 6.5 | 3.0 | 0.8 | nt
CCCCCCSc1ccc([C@@H]2[C@@H]3C(=O)N(C)C(=O)[C@@H]3[C@]3(C(=O)OC)CCCCN23)cc1 | -7.5 | nt | nt | nt | -8.5 | nt
CCc1ccc(N2CC(C(=O)Nc3ccc4c(c3)OCCO4)CC2=O)cc1 (stereo unspecified) | -8.6 | nt | 2.2 | 0.2 | 3.7 | nt
CCCc1cc(=O)[nH]c(SCC(=O)N2c3ccccc3CC2C)n1 (stereo unspecified) | -10.0 | nt | nt | nt | 5.7 | nt
Nc1ccc(-c2nc3ccc(N)cc3[nH]2)cc1 | 2.6 | -8.7 | 2.9 | -1.7 | 7.6 | nt
CCCCc1ccc(CC(=O)Nc2cc(S(=O)(=O)N3CCOCC3)ccc2O)cc1 | -8.6 | nt | 16.1 | nt | -3.2 | nt
O=C1c2sccc2-c2cccc3cccc1c23 | 54.1* | nt | nt | nt | nt | 29.8*
CCCNC(=S)Nc1ccc2nc(-c3ccccn3)c(-c3ccccn3)nc2c1 | 18.8* | -15.0 | 16.1 | -7.1 | 12.9 | -3.1
CCc1c(C(C)S(=O)(=O)c2ccc(C)cc2)[nH]c(=O)n1-c1ccc(C)cc1 (stereo unspecified) | 62.9* | -14.6 | 9.2 | 1.9 | 9.2 | 8.4
COc1ccc(OC)c(CCNC(=O)c2ccc3c(c2)N(Cc2ccc(F)cc2)CCS3)c1 | -2.4 | nt | 6.7 | 1.7 | -2.5 | nt
CCC1(c2ccccc2)NC(=O)N(CC(=O)Nc2ccc(OC)nc2)C1=O (stereo unspecified) | 111.8* | nt | 166.8* | ? | 123.7* | 104.9*
CCOC(=O)C1=C(CSc2nc(-c3ccccc3)ccc2C#N)OC(N)=C(C#N)C1c1ccc(OC)cc1 (stereo unspecified) | -46.6 | -105.5 | -23.8 | 12.3 | -20.9 | nt
CN1CC=C2C(C#N)=C(N)C(C#N)(C#N)C(c3ccsc3)C2C1 (stereo unspecified) | 60.1* | 24.4 | 105.9* | ? | 70.2* | 31.5*
CCN(C(=O)COC(=O)/C(C#N)=C/c1ccc(OC)cc1)C1CCS(=O)(=O)C1 (stereo unspecified) | 5.2 | nt | 4.4 | 0.7 | 4.7 | nt
O=C(O)C1CCCC2CN3CCc4c([nH]c5ccccc45)C3C(O)C21 (stereo unspecified) | 20.3* | nt | 86.4* | -9.9 | 34.8* | 2.0
COC(=O)Cn1c(O)c(N=NC(=O)CNC(=O)c2ccc3c(c2)OCCO3)c2ccccc21 | 20.8* | nt | 4.5 | -1.9 | 5.9 | -4.9
CC1(C)CC(=O)C2=C(C1)OC1=C(C2)C(=O)CC(C)(C)C1 | 2.1 | 3.5 | 3.3 | -0.3 | 0.0 | nt
CN(C)Cc1ccccc1-c1cccc2nccn12 | 16.9* | nt | nt | nt | nt | 5.4
CC(NCCCOc1cccc2ccccc12)c1ccccc1 (stereo unspecified) | -1.4 | nt | 7.1 | 0.7 | 0.8 | nt
